Assay [1] is described as follows: p53 small molecule agonists, cell-based qHTS assay with human liver microsomes (AID 1963577). In a few lines:
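p53RE-bla reporter cells were pre-incubated 5 h at 37 C, then treated with compounds plus human liver microsomes (0.5 mg/mL final) and NADPH (0.5 mg/mL final) for 16 h at 37 C. Beta-lactamase activity was read by LiveBLAzer fluorescence after 2 h at room temperature.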
(In qHTS, concentration-response curves come from the screen itself.)

The nature of assay [2]: p53 small molecule agonists, cell-based qHTS assay with rat liver microsomes (AID 1963578). In a few lines: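 p53RE-bla cells were exposed to compounds together with rat liver microsomes (0.5 mg/mL final) and NADPH (0.5 mg/mL final) for 16 h at 37 C, then read by LiveBLAzer beta-lactamase fluorescence after 2 h at room temperature.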
Assay [3] is described as follows: p53 small molecule agonists, cell-based qHTS assay with human liver microsomes: qHTS cell viability counter screen (AID 1963579). Further: nearly all actives have a fitted effect of over 45% in size. In short, it runs like this: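 p53RE-bla cells (4,000/well) were pre-incubated 5 h at 37 C, then given compounds in DMSO plus human liver microsomes (0.5 mg/mL final) and NADPH (0.5 mg/mL final) for 16 h at 37 C. Viability was read by CellTiter-Glo luminescence.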

Assay [4] can be described thus: p53 small molecule agonists, cell-based qHTS assay with rat liver microsomes: qHTS cell viability counter screen (AID 1963580). Further: nearly all actives have a fitted effect of over 45% in size. In short, it runs like this:
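In HCT-116 cells carrying a p53 response element-bla reporter, compounds were metabolically activated in situ by rat liver microsomes with NADPH over 16 h. Cell ATP content then served as the cytotoxicity measure.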

Assay [5] can be described thus: p53 small molecule agonists, cell-based qHTS assay: qHTS cell viability counter screen (AID 1963581). Further: nearly all actives have a fitted effect of over 45% in size. In a few lines:
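HCT-116 p53RE-bla cells, 4,000/well, plated 5 h before compound pin transfer; 16 h at 37 C; bla substrate 2 h RT; then CellTiter-Glo, 30 min RT, luminescence.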

Assay [6] can be described thus: p53 small molecule agonists, cell-based qHTS assay (AID 1963582; active means well fitted activation curve with a large enough effect in the signal ratio in the repeat runs, not every such curve was filed as active; the % refers to the signal ratio). In short, it runs like this:
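Reporter line: p53RE-bla. Pre-incubation 5 h, 37 C, 5% CO2; compound (DMSO, pin tool) 16 h, 37 C; B/G FRET substrate 2 h RT; fluorescence intensity read.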

Assay [7] concerns the target 5-hydroxytryptamine receptor 2A (Homo sapiens) (UniProt P28223). In words: 5-hydroxytryptamine receptor 2A (HTR2A) small molecule antagonists, cell-based qHTS assay (AID 1963586). Further: nearly all actives have a fitted effect of over 45% in size. In short, it runs like this:
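Antagonist-mode intracellular calcium assay: DOI (4 nM) added after 5 min compound pre-incubation at room temperature to dye-loaded HTR2A-CHO cells. Fluorescence followed for 3 min, sampled every second.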

The target is the same in assay [8]. The experiment in a line: 5-hydroxytryptamine receptor 2A (HTR2A) small molecule agonists, cell-based qHTS assay (AID 1963587). Further: nearly all actives have a fitted effect of over 30% in size. Further: potency means the concentration at half of the fitted maximal effect. In short, it runs like this:
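HTR2A-CHO cells, plated 18 h at 37 C/5% CO2, dye-loaded 1 h at 37 C; compounds in DMSO added by pin tool (agonist mode). Intracellular calcium flux read as kinetic fluorescence on FDSS over 2 min at 1 s intervals.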

Assay [9] deals with Muscarinic acetylcholine receptor M1 (Homo sapiens) (UniProt P11229). The experiment in a line: Cholinergic receptor muscarinic 1 (CHRM1) small molecule antagonists, cell-based qHTS assay (AID 1963588). Further: nearly all actives have a fitted effect of over 40% in size. Further: potency means the concentration at half of the fitted maximal effect. In a few lines: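 CHRM1-CHO calcium-flux assay, antagonist mode. Cells were seeded 18 h, dye-loaded 1 h at 37 C and given compound for 5 min at RT, then acetylcholine was added at 50nM. FDSS fluorescence was read 3 min; 15 concentrations, three runs.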

For assay [10] the target is unchanged. The experiment in a line: Cholinergic receptor muscarinic 1 (CHRM1) small molecule agonists, cell-based qHTS assay (AID 1963589). Further: nearly all actives have a fitted effect of over 35% in size. In short, it runs like this:
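Human M1 in stable CHO line; 18 h plating, 1 h dye load 37 C; cpd added (agonist mode); Ca2+ fluorescence kinetic read, 1 s intervals; 15 conc, 3 runs.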

Assay [11] concerns the target Beta-2 adrenergic receptor (Homo sapiens) (UniProt P07550). The experiment in a line: Adrenergic beta2 receptor (ADRB2) small molecule antagonists, cell-based qHTS assay (AID 1963592). Further: series mostly up to about 92 µM; nearly all actives have a fitted effect of over 50% in size. In short, it runs like this:
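Cells (CHO, stable ADRB2 overexpression) incubated 18-20hr at 37C; compounds added from DMSO; agonist mix (1nM isoproterenol, 100uM IBMX, 25uM Ro-20-1724) added; 0.5hr RT; d2-cAMP and anti-cAMP-cryptate added; 1hr RT; 665/615 nm read.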

The target is the same in assay [12]. The experiment in a line: Adrenergic beta2 receptor (ADRB2) small molecule agonists, cell-based qHTS assay (AID 1963593). Further: potency means the concentration at half of the fitted maximal effect.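 On activation: CHO cells stably overexpressing human ADRB2.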 In short, it runs like this: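 CHO cells stably over-expressing ADRB2 were plated overnight at 37C, then dosed with compounds plus a stimulation mix containing 100uM IBMX and 25uM Ro-20-1724 for 0.5hr at room temperature. cAMP was measured by HTRF competition, 1hr.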

Assay [13] has as its target D(2) dopamine receptor (Homo sapiens) (UniProt P14416). The experiment in a line: Dopamine D2 receptor (DRD2) small molecule agonists, cell-based qHTS assay (AID 1963594). Further: nearly all actives have a fitted effect of over 35% in size. In short, it runs like this:
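HEK293 cells stably expressing DRD2 were cultured 24 h at 37 C, then given Ro20-1724 (0.1 mM final) and compounds for 10 min at room temperature. NKH477 (200nM) was then added for 30 min. cAMP was read by HTRF.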

The target is the same in assay [14]. The experiment in a line: Dopamine D2 receptor (DRD2) small molecule antagonists, cell-based qHTS assay (AID 1963595; active means well fitted inhibition curve with a large enough effect in the signal ratio in the repeat runs, with a control signal flat; the % refers to the signal ratio; further: potency means the concentration at half of the fitted maximal effect). In a few lines:
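Antagonist mode in DRD2-HEK293 cells: after compound addition with 0.1 mM Ro20-1724, cells received quinpirole (12 nM) and NKH477 (200 nM) for 30 min at room temperature; HTRF cAMP read after 1 h detection.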

In assay [15] the target is Gonadotropin-releasing hormone receptor (Homo sapiens) (UniProt P30968). The experiment in a line: Human gonadotropin-releasing hormone receptor (GnRHR) small molecule agonists, calcium flux assay in GnRHR-HEK293 cells (AID 1920063). Further: nearly all actives have a fitted effect of over 35% in size. Further: potency means the concentration at half of the fitted maximal effect. In short, it runs like this: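 GnRHR-HEK293, 1500 cells/well, 18 h 37 C/5% CO2; Ca dye 1 h 37 C; cpd pinned (DMSO), agonist mode; kinetic FL 480/540, 3 min, 1 s reads; 15 conc, n=3.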

Assay [16] deals with KiSS-1 receptor (Homo sapiens) (UniProt Q969F8). In words: Human kisspeptin (KISS1R) small molecule agonists, calcium flux assay in KISS1R-HEK293 cells (AID 1920064; active means well fitted activation curve with a large enough effect in the repeat runs; further: potency means the concentration at half of the fitted maximal effect). In short, it runs like this:
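Stable human KISS1R HEK293 line; 18 h plating, 37 C/5% CO2; calcium dye 1 h 37 C; compound pin transfer; kinetic fluorescence Ex/Em 480/540, 3 min.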
On the technique in general: Calcium assays in cells follow changes in intracellular calcium, usually with a dye or a luminescent sensor.

The nature of assay [17]: G protein-coupled receptor (GPCR) small molecule agonists, calcium flux assay: HEK293 wild type cell line counter screen (AID 1920065). In short, it runs like this: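 Kinetic fluorescence at Ex/Em 480/540, recorded every second over 3 min, served as the read-out after compound addition. Each compound was tested at 15 concentrations in triplicate on cells pre-loaded with calcium dye for 1 h.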

Assay [18] can be described thus: cAMP Responsive Elements (CRE) small molecule agonists, cell-based qHTS assay (AID 1963590). In a few lines: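 HEK 293T CRE-bla, 2,000 cells/well, 18 h preincubation 37 C/5% CO2; cpds (DMSO) pinned, 3 h; LiveBLAzer B/G FRET substrate, 2 h RT.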
Assay [19] in a line: cAMP Responsive Elements (CRE) small molecule antagonists, cell-based qHTS assay (AID 1963591; active means well fitted inhibition curve with a large enough effect in the signal ratio in the repeat runs, not every such curve was filed as active; the % refers to the signal ratio; further: potency means the concentration at half of the fitted maximal effect). In a few lines:
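Beta-lactamase reporter read by FRET substrate (LiveBLAzer B/G) after 2 h at room temperature. CRE-bla HEK293T cells had received compound plus 0.25 uM (final) NKH477 for 3 h at 37 °C.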

Structures are written as SMILES. Records with an inconclusive call do not appear. Active and inactive are the calls of the source. Unless noted, the call rests on the fitted dose curve. Peptide text beside a SMILES is read from it.

Chain of Gonadotropin-releasing hormone receptor (Homo sapiens) (P30968 whole entry, looked up): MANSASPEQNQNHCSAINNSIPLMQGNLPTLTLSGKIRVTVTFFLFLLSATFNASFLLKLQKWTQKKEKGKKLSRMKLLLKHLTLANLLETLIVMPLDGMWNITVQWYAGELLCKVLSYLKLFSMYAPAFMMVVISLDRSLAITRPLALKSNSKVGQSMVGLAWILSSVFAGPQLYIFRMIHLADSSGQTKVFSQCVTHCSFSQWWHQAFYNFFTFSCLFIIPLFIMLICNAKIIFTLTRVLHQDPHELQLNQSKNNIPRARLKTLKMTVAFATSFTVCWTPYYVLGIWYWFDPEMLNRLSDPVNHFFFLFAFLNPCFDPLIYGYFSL
Chain of 5-hydroxytryptamine receptor 2A (Homo sapiens) (P28223 whole entry, looked up): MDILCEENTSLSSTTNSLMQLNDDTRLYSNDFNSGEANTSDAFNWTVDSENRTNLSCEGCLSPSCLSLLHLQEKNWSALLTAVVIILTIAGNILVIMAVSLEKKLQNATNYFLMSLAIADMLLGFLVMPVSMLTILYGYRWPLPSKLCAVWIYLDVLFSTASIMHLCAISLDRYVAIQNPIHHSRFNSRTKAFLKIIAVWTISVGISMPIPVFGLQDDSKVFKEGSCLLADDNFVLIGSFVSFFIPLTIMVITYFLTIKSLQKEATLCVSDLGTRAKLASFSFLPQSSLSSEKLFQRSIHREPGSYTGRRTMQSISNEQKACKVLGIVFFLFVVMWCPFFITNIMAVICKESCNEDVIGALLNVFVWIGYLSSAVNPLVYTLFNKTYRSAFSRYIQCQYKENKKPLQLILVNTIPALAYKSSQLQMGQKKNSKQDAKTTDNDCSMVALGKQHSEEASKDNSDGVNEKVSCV
Chain of Beta-2 adrenergic receptor (Homo sapiens) (P07550 whole entry, looked up): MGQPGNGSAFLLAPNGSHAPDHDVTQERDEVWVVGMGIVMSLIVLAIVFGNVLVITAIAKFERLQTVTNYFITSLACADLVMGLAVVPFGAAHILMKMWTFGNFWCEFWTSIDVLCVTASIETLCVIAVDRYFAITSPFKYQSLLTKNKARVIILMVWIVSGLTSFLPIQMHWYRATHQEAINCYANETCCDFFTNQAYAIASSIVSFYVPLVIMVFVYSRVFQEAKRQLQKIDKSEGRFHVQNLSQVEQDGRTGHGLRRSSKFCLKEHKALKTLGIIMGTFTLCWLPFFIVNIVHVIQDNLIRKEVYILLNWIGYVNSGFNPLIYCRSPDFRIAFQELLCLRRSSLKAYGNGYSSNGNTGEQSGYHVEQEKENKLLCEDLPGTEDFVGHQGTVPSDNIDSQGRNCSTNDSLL
Chain of D(2) dopamine receptor (Homo sapiens) (P14416 whole entry, looked up): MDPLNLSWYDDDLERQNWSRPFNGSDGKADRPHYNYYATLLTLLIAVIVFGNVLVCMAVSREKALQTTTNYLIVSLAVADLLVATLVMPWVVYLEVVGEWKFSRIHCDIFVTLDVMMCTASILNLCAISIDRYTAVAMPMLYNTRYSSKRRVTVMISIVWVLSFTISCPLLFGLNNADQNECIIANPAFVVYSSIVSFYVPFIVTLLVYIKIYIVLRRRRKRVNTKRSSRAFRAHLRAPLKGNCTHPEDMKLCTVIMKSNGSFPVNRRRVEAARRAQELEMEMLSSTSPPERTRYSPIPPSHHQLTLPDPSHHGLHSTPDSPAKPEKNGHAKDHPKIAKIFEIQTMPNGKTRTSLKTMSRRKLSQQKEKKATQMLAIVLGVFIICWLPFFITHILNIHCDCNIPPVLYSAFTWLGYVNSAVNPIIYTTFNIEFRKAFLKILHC
Chain of Muscarinic acetylcholine receptor M1 (Homo sapiens) (P11229 whole entry, looked up): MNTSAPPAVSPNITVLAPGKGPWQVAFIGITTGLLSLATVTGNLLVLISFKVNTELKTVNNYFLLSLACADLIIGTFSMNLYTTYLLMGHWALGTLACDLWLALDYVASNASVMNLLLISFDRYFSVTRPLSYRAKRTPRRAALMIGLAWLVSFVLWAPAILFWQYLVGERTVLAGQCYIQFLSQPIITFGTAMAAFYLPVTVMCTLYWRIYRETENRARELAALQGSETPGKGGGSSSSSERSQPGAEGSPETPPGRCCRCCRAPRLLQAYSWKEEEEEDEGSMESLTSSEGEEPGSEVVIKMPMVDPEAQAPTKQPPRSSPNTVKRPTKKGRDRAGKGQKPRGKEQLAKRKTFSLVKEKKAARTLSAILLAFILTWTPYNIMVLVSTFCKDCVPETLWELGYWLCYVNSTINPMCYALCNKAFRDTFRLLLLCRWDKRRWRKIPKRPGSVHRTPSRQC
Chain of KiSS-1 receptor (Homo sapiens) (Q969F8 whole entry, looked up): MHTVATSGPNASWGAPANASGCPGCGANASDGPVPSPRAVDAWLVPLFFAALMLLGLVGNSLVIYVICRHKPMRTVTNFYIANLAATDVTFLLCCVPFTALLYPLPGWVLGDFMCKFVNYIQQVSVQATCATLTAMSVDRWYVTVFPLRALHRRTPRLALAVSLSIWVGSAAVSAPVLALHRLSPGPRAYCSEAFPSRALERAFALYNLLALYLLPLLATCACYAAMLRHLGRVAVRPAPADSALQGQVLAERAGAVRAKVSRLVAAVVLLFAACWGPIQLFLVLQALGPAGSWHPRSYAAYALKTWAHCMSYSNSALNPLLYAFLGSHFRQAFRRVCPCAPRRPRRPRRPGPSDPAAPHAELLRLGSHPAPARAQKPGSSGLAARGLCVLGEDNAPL

Consider `O=C(O)/C=C/C(=O)O`, for which the Potency result in assay [1], in [2], in [3], in assay [4], in assay [5] and in assay [6] was “inactive” throughout.
As to `O=[N+]([O-])c1ccccc1Cl`, the Potency result in assay [7], in assay [8], in [9], in [10], in [11] and in assay [12] was “inactive” throughout. For the same compound, the Potency entry in assay [13] and in [14] was “inactive” in each case.
Take `CC(=O)N[C@@H](CO)C(=O)N[C@@H](CC(=O)O)C(=O)N[C@@H](CCCCN)C(=O)N1CCC[C@H]1C(=O)O` (Ac-SDKP-OH): the Potency result in [7], in assay [8] and in assay [9] was “inactive” in each case.
Regarding `CN1CC[C@]23c4c5ccc(O)c4O[C@H]2[C@@H](O)C=C[C@H]3[C@H]1C5`, the Potency result in assay [15], in assay [16], in [17], in [5], in assay [7] and in assay [8] was “inactive” in each case. Besides, the Potency result in [10], in assay [18], in assay [19], in assay [11], in [12] and in assay [13] was “inactive” in each case. Further, the Potency entry in assay [14] was “inactive”.
On to `Oc1c(Cl)cc(Cl)cc1Cl`, for which the Potency entry in [7], in assay [10], in [11], in assay [13] and in [14] was “inactive” throughout.
In the case of `Cc1ccc2ccccc2c1C`, the Potency result in [7], in [8], in assay [9], in assay [11] and in assay [14] was “inactive” each time.
Turning to `S=C(SSC(=S)N1CCCCC1)N1CCCCC1`, the Potency entry in assay [15], in [16], in assay [1], in assay [2], in [3] and in assay [6] was “inactive” throughout. Further, the Potency result in assay [7], in [9], in assay [10], in assay [11], in [12] and in assay [13] was “inactive” throughout. The Potency result in assay [14] is “inactive”. For the same compound, the Potency was 10.7 µM (active) in [8] and 1.68 µM (active) in assay [19].
Turning to `c1ccccc1`, the Potency result in assay [1], in [2], in assay [3], in assay [4], in assay [5] and in [6] was “inactive” in each case.
Turning to `CCOC(=O)[C@]1(c2ccccc2)Oc2ccccc2[C@@H]1N`, the Potency entry in [15], in [16], in [17], in assay [3], in assay [4] and in assay [5] was “inactive” in each case. Moreover, the Potency result in assay [7], in assay [8], in [10], in [11] and in assay [13] was “inactive” each time. For the same compound, in assay [9], the Potency is 8.4 µM (active).
Turning to `CCC1(c2cnc[nH]2)Cc2ccccc2C1`, the Potency result in assay [1], in assay [2], in [3], in assay [4], in assay [5] and in assay [6] was “inactive” in each case.
In the case of `C#C[C@]1(O)CC[C@H]2[C@@H]3CCC4=CC(=O)CCC4=C3C=C[C@@]21CC`, the Potency entry in assay [15], in [17], in assay [3], in assay [8], in [9] and in assay [10] was “inactive” throughout. Moreover, the Potency result in assay [13] and in assay [14] was “inactive” each time.
Turning to `O=C(O)/C=C\C(=O)O`, the Potency entry in [1], in assay [2], in assay [3], in assay [4], in assay [5] and in assay [6] was “inactive” each time.
As to `NC(=O)CC[C@@H]1NC(=O)[C@H](Cc2ccccc2)NC(=O)[C@H](Cc2ccc(O)cc2)NC(=O)CCSSC[C@@H](C(=O)N2CCC[C@H]2C(=O)N[C@@H](CCCN=C(N)N)C(=O)NCC(N)=O)NC(=O)[C@H](CC(N)=O)NC1=O`, the Potency entry in assay [8], in assay [9] and in assay [10] was “inactive” in each case.
As for `ClC1=C(Cl)[C@]2(Cl)[C@@H]3[C@@H]4C[C@@H]([C@H]5O[C@@H]45)[C@@H]3[C@@]1(Cl)C2(Cl)Cl`, the Potency is 7.76 µM (active) in assay [15], 23.7 µM (active) in assay [16], 10.9 µM (active) in assay [12] and 68.6 µM (active) in assay [14]. In addition, the Potency result in assay [5] was “inactive”.
